PubChem BioAssay AID624330 (Southern Research Specialized Biocontainment Screening …, 2012)
Out of some 340,000 compounds screened, about 2,100 (0.62%) were called active.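 The calls were made as follows: active = first-screen hits whose inhibition reached a set limit at any dose in the follow-up dose series; inconclusive = inhibition above the set first-screen limit but never retested; inactive = the rest.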 Only a sample is shown. Measured potencies and affinities stand elsewhere.

What follows are compounds tested against Rac GTPase-activating protein 1 (Homo sapiens) (UniProt Q9H0H5) (assay: blockers of MgcRacGAP-driven Rac1 GTP hydrolysis – biochemical, ADP Hunter fluorescence, primary and confirmatory, confirmation (AID 624330;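 also: fluorescence reports GDP produced by GAP-driven GTP hydrolysis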)). Conditions: MgcRacGAP-stimulated Rac1 GTP hydrolysis, at 30 µM, active compounds read high, GST-tagged Rac1 F28L mutant substrate.
Chain of Rac GTPase-activating protein 1 (Homo sapiens) (Q9H0H5 whole entry, looked up): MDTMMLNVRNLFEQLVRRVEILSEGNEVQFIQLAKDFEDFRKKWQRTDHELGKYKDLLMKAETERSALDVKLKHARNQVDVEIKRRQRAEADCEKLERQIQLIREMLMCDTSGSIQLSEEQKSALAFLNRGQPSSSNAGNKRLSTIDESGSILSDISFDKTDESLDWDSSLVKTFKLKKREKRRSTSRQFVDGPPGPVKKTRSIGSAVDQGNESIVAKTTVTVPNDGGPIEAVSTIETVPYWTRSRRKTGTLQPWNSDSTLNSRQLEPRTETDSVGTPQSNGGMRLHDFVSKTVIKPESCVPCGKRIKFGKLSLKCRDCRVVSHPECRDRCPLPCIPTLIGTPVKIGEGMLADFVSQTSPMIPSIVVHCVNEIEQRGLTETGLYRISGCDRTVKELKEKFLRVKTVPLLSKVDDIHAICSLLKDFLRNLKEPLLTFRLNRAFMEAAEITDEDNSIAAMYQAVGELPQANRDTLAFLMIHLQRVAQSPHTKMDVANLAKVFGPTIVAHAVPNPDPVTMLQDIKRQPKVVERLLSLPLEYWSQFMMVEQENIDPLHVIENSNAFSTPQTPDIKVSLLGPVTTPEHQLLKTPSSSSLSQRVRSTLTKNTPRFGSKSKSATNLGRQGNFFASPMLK

inhibition, inactive:
Cc1ccc(C(=O)N2CC=C(c3ccccc3)CC2)s1 -2.79%
CCCCN(C(=O)Nc1ccc(Cl)cc1)C1CCN(C(C)=O)CC1 12.3%
Cc1cc(NC(=O)c2ccc([N+](=O)[O-])cc2Cl)ccc1NC(=O)c1ccco1 5.16%
Oc1ccccc1C=Nc1cccc2ccccc12 12.9%
Cc1ccccc1N=Cc1cccc(O)c1O 12.1%
Cc1ccc(N=Cc2cccc(O)c2O)c(C)c1 27.7%
C=CCc1cccc(C=Nc2ccc(Br)cc2)c1O 2.02%
C=CCc1cccc(/C=N/c2ncccc2O)c1O 15.7%
Cc1cccc(N=Cc2ccccc2O)c1C 6.78%
COc1ccc(COCC(O)CN2CCC(CN3C(=O)c4cccc5cccc(c45)C3=O)CC2)cc1OC (configuration not stated) 5.74%
O=C(c1cc(=O)c2ccccc2o1)N1CCCc2ccccc21 4.48%
O=C(O)CCCC(=O)Nc1nc2n(n1)C(c1ccc(F)cc1)CC(c1ccc(Cl)cc1)N2 (configuration not stated) -3.19%
Brc1ccc(CSc2nccn2-c2ccccc2)cc1 -2.52%
CCOc1ccc(-c2nnc(-c3ccccc3)n2-c2ccccc2)cc1 1.23%
CCOc1ccc(S(=O)(=O)NCCC(=O)OCC(=O)N2CC(=O)Nc3ccccc32)cc1 2.23%
CCN(CC)S(=O)(=O)c1ccc(Cl)c(NC(=O)COC(=O)c2cc(-c3ccccc3Cl)nc3ccccc23)c1 5.1%
CC(C)N(Cc1nccn1C)C(=O)c1ccc2oc(CCCc3ccccc3)nc2c1 -4.5%
COc1cc(OC)c(C(=O)Nc2ccncc2)cc1OC 6.31%
COc1cc(C(=O)Nc2ccc(N(C)C)cc2)c([N+](=O)[O-])cc1OC 19.1%
Cc1oc(-c2ccccc2)cc1C(=O)Nc1ccccc1 19.3%
COc1ccc(NC(=S)c2ccc(N(C)C)cc2)cc1 6.87%
COc1ccc(NC(=O)c2cc(-c3ccccc3)oc2C)cc1 8.42%
COc1ccc(NC(=O)Nc2ccc(OC)cc2)cc1 4.31%
CCOc1ccccc1C(=O)NCC(=O)NCC(C)(C)N1CCOCC1 3.54%
O=C(C1COc2ccccc2O1)N1CCN(c2nc3c(F)cc(F)cc3s2)CC1 (configuration not stated) 1.62%
CCOC(=O)C1CCCN(S(=O)(=O)c2c(C)c(C)cc(C)c2C)C1 (configuration not stated) 3.51%
COC(=O)C1=C(C(=O)c2ccccc2)C(c2cccs2)n2nnnc2N1 (configuration not stated) 12.1%
CCN(c1ccccc1)S(=O)(=O)c1cccc(C(=O)Nc2cccc(C)n2)c1 16.5%
CCC1CCCCN1C(=O)CSc1nc(N)cc(=O)[nH]1 (configuration not stated) 9.52%
COc1ccc(Cl)cc1NCCC(O)c1ccc(F)cc1 (configuration not stated) 10.5%
COc1ccc(C(O)CNc2ccc(C)cc2)cc1 (configuration not stated) 12.6%
Cc1cccc(NC(=O)c2ccc(COc3ccccc3)o2)n1 -1.27%
CC(C)(CC(=O)OCC(=O)Nc1ccccc1F)CC1=NS(=O)(=O)c2ccccc2N1 8.87%
CCOC(=O)C1(CC2CCCCO2)CCN(C(=O)Nc2ccc(C)c(C)c2)CC1 (configuration not stated) 8.55%
O=C(NCc1ccccc1)C1=C[C@H](c2csc3ccccc23)C[C@H](OCCCCO)O1 5.83%
COc1cc(/C=N/NC(=O)c2c(C)nnn2-c2nonc2N)ccc1O 21.5%
Cc1nonc1C(=O)N/N=C/c1ccncc1 4.44%
Cc1nnn(-c2nonc2N)c1C(=O)N/N=C/c1ccccc1O 5.56%
COc1cccc(/C=N/NC(=O)c2nnn(-c3nonc3N)c2C(C)C)c1 2.84%
Cc1nonc1C(=O)N/N=C/c1cccc(O)c1 5.55%
Cc1nonc1C(=O)N/N=C/c1ccc([N+](=O)[O-])o1 6.74%
Cc1nonc1C(=O)N/N=C/c1ccccc1 7.47%
COc1cc(/C=N/NC(=O)c2nnn(-c3nonc3N)c2C(C)C)ccc1OCc1ccccc1 12.2%
Cc1cc(NC(=O)COC(=O)c2cc([N+](=O)[O-])ccc2N2CCOCC2)ccc1Br -0.1%
O=C(COc1ccccc1F)NC12CC3CC(CC(C3)C1)C2 9.07%
CCN(CC(=O)Nc1c(F)cccc1F)C(=O)c1ccc(=O)n(C)n1 7.24%
CN(C)CCNC(=O)C(=O)NCC1OCCCN1S(=O)(=O)c1cccs1 (configuration not stated) 5.17%
CCN(CC)CCN(CC(=O)Nc1c(C)cc(C)cc1C)C(=O)c1ccccc1 14.8%
CCN(CC)C(=O)CSc1nc2ncc(Br)cc2[nH]1 1.23%
CCCCN(C)C(=O)c1ccc2c(c1)N(CC)C(=O)c1ccccc1S2=O (configuration not stated) 7.28%
COc1ccc(/C=N/NC(=O)c2nonc2N)cc1OC 11.7%
O=C(N/N=C/c1ccc(O)cc1O)C(=O)N/N=C/c1ccc(O)cc1O 16.7%
Cc1nonc1C(=O)N/N=C/c1cc2c(cc1Br)OCO2 -12.5%
COc1ccc(/C=N/NC(=O)c2nonc2C)cc1 17.8%
COc1ccnc(N=CNOCc2ccc(Cl)cc2)c1C#N 13.5%
COc1ccc(NS(=O)(=O)c2c(C)[nH]c(=O)[nH]c2=O)cc1OC 8.91%
Cc1cccc(N(C)S(=O)(=O)c2ccc3[nH]cc(C(=O)N4CCOCC4)c(=O)c3c2)c1 -3.07%
CCOC(=O)Cc1nnc(NCc2ccccc2)c2ccccc12 6.91%
Cc1cccc(N(CC(=O)NCC2CCCO2)C(=O)CCC(=O)Nc2cc(C)on2)c1 (configuration not stated) 4.72%
Cn1cnc2cc(NCc3ccccc3Cl)ccc21 26.5%
COc1cccc(CNc2ccc3c(c2)nc(C)n3C)c1OC 30.5%
CC(C)(C)n1cnc2cc(NCc3ccccc3O)ccc21 13.7%
COc1cccc(CNc2ccc3c(c2)ncn3C(C)C)c1OC 24.5%
Cc1noc(C)c1NC(=O)Nc1cccc2c1O[C@@H](CN(C)Cc1ccc3c(c1)OCO3)[C@@H](C)CN([C@H](C)CO)C2=O 4.09%
CCN1CCCC1CNC(=O)c1ccc(Sc2ccccc2Cl)c([N+](=O)[O-])c1 (configuration not stated) 4.96%
Cc1c(O)ccc2c(CN3CCOCC3)cc(=O)oc12 17.9%
Cc1cc(=O)oc2c(CN3CCCCC3)c(O)ccc12 2.34%
Cc1ccc2c(CN3CCOCC3)cc(=O)oc2c1C 3.73%
Cc1cc(=O)oc2c(CN3CCCC3)c(O)ccc12 6.69%
CC1CCN(CC(O)COc2cccc(F)c2)CC1 (configuration not stated) 2.16%
NC(=O)c1ccc(NC(=O)CN2CCN(C(=O)c3ccco3)CC2)cc1 13.6%
CSc1cccc(CN2CCCC(CNC(=O)c3ccco3)C2)c1 (configuration not stated) 8.31%
Cc1c(NC(=O)Nc2ccc(Cl)c(Cl)c2)sc(=S)n1C -8.84%
N#C/C(=C\c1cccc(O)c1)C(=O)N1CCCCC1 11.3%
N#C/C(=C/c1cc(Cl)c(O)c(Cl)c1)C(=O)N1CCCCC1 10.9%
O=C(O)c1ccc(/C=C2\CCCc3c2nc2ccccc2c3C(=O)O)cc1 3.69%
O=C(O)c1c2c(nc3ccccc13)/C(=C/c1ccc(OC(F)F)cc1)CCC2 9.02%
CN(C)C(=O)CCc1ccc2c3c([nH]c2c1)[C@]1(C)[C@@H](C(=O)N2CCOCC2)C[C@H](CC(=O)NCc2cccc(C(F)(F)F)c2)C(=O)N1CC3 -2.92%
C/C(=N/NC(=O)c1cccc(Br)c1)C1CC2CCC1C2 (configuration not stated) -6.86%
Cc1ccc(/C=C(/C#N)c2nc(CCN3C(=O)c4ccccc4C3=O)cs2)cc1 9.96%
CC(C(=O)NC(=O)NC1CCCCC1)N1CCN(c2ccccn2)CC1 (configuration not stated) 4.4%
CN1CCC(NC(=O)NC2CCCCC2)CC1 4.99%
CN1CCN(C(=O)NC2CCCCC2)CC1 13%
CC(C(=O)NC1CCCC1)N1CCN(Cc2ccccc2)CC1 (configuration not stated) 9.35%
CC(C(=O)NC(=O)NC1CCCCC1)N1CCN(C(c2ccccc2)c2ccccc2)CC1 (configuration not stated) 4.85%
COc1ccc(N2CCN(C(C)C(=O)N3CC(C)OC(C)C3)CC2)cc1 (configuration not stated) 26.9%
CCN1CCN(C(C(=O)NC2CCCCC2)c2ccc(Cl)cc2)CC1 (configuration not stated) 2.93%
COc1ccc(N2CCN(C(C)C(=O)N3CCc4ccccc43)CC2)cc1 (configuration not stated) 19.8%
C=CCN1C(=O)CS/C1=N\S(=O)(=O)c1ccc(Cl)cc1 -1.54%
CCOC(=O)c1c(C)n(C)c2ccc(OC)c([N+](=O)[O-])c12 8.57%
CCCOc1c(Br)cc(C(=O)NCC)cc1OC 13%
CSCCC(NS(=O)(=O)c1ccc2c(c1)oc(=O)n2C)C(=O)NCc1ccc(C)cc1 (configuration not stated) 9.41%
CCCNC(=O)c1ccc(OC)cc1OC -1.98%
Cc1cccc(N=C2CCCC2C(=O)Nc2cccc(C)c2C)c1C (configuration not stated) 5.77%
NC(=O)c1ccsc1NC(=O)COC(=O)c1cc(Cl)ccc1O 0.77%
CC(=O)NC(C(=O)c1ccccc1)N1CCCCC1 (configuration not stated) 13.8%
Cc1ccc(/C=C2/NC(=O)[C@H](C)NC2=O)cc1 6.59%
